Inconclusive results are not listed. Calls of active or inactive are those of the source. The call rests on the fitted dose curve; in most records, active means well fitted inhibition curve with a large enough effect; inconclusive means small, poorly fitted or top-dose-only effect; inactive means flat fitted curve, though single readings scatter.
How the values were obtained:
Test in all cases: qHTS profiling for inhibitors of Plasmodium falciparum proliferation (AID 504749); further: nearly all actives have a fitted effect of over 60% in size
Conditions in all cases: P. falciparum in erythrocytes, SYBR Green DNA, 72 h; series mostly up to 28.7 µM
CP329 = system: CP329
How it was run: (§1)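 Three-day growth assay of blood-stage parasites in erythrocytes (0.3% parasitemia, 2.5% hematocrit) at 37 C, 5% CO2, quantified by SYBR Green DNA staining after overnight detergent lysis.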

CP335 = system: CP335
How it was run: as §1

DFO2036 = system: DFO2036
How it was run: as §1

DIV14 = system: DIV14
How it was run: as §1

DIV17 = system: DIV17
How it was run: as §1

DIV30 = system: DIV30
How it was run: as §1

Dd2 = system: Dd2
How it was run: as §1

ECU = system: ECU
How it was run: as §1

FAB9 = system: FAB9
How it was run: as §1

GB4 = system: GB4
How it was run: as §1

HB3 = system: HB3
How it was run: as §1

ICS = system: ICS
How it was run: as §1

JCK = system: JCK
How it was run: as §1

N140 = system: N140
How it was run: as §1

P93_24 = system: P93_24
How it was run: as §1

P94_40 = system: P94_40
How it was run: as §1

PAD = system: PAD
How it was run: as §1

PC15 = system: PC15
How it was run: as §1

PC26 = system: PC26
How it was run: as §1

PC49 = system: PC49
How it was run: as §1

Measured: Potency
Potency means the concentration at half of the fitted maximal effect.

O=[N+]([O-])c1cc(I)c(O)c(I)c1
inactive: CP329 | CP335 | DFO2036 | DIV14 | DIV17 | DIV30 | Dd2 | ECU | FAB9 | GB4 | HB3 | ICS | JCK | N140 | P93_24 | P94_40 | PAD | PC15 | PC26 | PC49

Clc1ccc(Cl)cc1
inactive: CP329 | CP335 | DFO2036 | DIV14 | DIV17 | DIV30 | Dd2 | ECU | FAB9 | GB4 | HB3 | ICS | JCK | N140 | P93_24 | P94_40 | PAD | PC15 | PC26 | PC49

O=Cc1ccco1
inactive: CP329 | CP335 | DFO2036 | DIV14 | DIV17 | DIV30 | Dd2 | ECU | FAB9 | GB4 | HB3 | ICS | JCK | N140 | P93_24 | P94_40 | PAD | PC15 | PC26 | PC49

CC(Cc1ccccc1)NC=O (stereo not given)
inactive: CP329 | CP335 | DFO2036 | DIV14 | DIV17 | DIV30 | Dd2 | ECU | FAB9 | GB4 | HB3 | ICS | JCK | N140 | P93_24 | P94_40 | PAD | PC15 | PC26 | PC49

[O]=[Cr](=[O])([OH])[O][Cr](=[O])(=[O])[OH]
inactive: CP329 | CP335 | DFO2036 | DIV14 | DIV17 | DIV30 | Dd2 | ECU | FAB9 | GB4 | HB3 | ICS | JCK | N140 | P93_24 | P94_40 | PAD | PC15 | PC26 | PC49

ClC(Cl)(Cl)Cl
inactive: CP329 | CP335 | DFO2036 | DIV14 | DIV17 | DIV30 | Dd2 | ECU | FAB9 | GB4 | HB3 | ICS | JCK | N140 | P93_24 | P94_40 | PAD | PC15 | PC26 | PC49

CCC1(C)CC(=O)NC(=O)C1
inactive: CP329 | CP335 | DFO2036 | DIV14 | DIV17 | DIV30 | Dd2 | ECU | FAB9 | GB4 | HB3 | ICS | JCK | N140 | P93_24 | P94_40 | PAD | PC15 | PC26 | PC49

O=P(O)(O)C(Cl)(Cl)P(=O)(O)O
inactive: CP329 | CP335 | DFO2036 | DIV14 | DIV17 | DIV30 | Dd2 | ECU | FAB9 | GB4 | HB3 | ICS | JCK | N140 | P93_24 | P94_40 | PAD | PC15 | PC26 | PC49

CC(N)Cc1ccc(O)cc1 (stereo not given)
inactive: CP329 | CP335 | DFO2036 | DIV14 | DIV17 | DIV30 | Dd2 | ECU | FAB9 | GB4 | HB3 | ICS | JCK | N140 | P93_24 | P94_40 | PAD | PC15 | PC26 | PC49

O=CC=O
inactive: CP329 | CP335 | DFO2036 | DIV14 | DIV17 | DIV30 | Dd2 | ECU | FAB9 | GB4 | HB3 | ICS | JCK | N140 | P93_24 | P94_40 | PAD | PC15 | PC26 | PC49

Clc1ccccc1Cl
inactive: CP329 | CP335 | DFO2036 | DIV14 | DIV17 | DIV30 | Dd2 | ECU | FAB9 | GB4 | HB3 | ICS | JCK | N140 | P93_24 | P94_40 | PAD | PC15 | PC26 | PC49

O=[N+]([O-])c1ccc(F)c([N+](=O)[O-])c1
inactive: CP329 | CP335 | DFO2036 | DIV14 | DIV17 | DIV30 | Dd2 | ECU | FAB9 | GB4 | HB3 | ICS | JCK | N140 | P93_24 | P94_40 | PAD | PC15 | PC26 | PC49

ClC=C(Cl)Cl
inactive: CP329 | CP335 | DFO2036 | DIV14 | DIV17 | DIV30 | Dd2 | ECU | FAB9 | GB4 | HB3 | ICS | JCK | N140 | P93_24 | P94_40 | PAD | PC15 | PC26 | PC49

N#CC(C#N)=Cc1cc(O)c(O)c(O)c1
inactive: ECU
active: CP335 6.75 µM | DIV14 13.5 µM | DIV17 10.7 µM | Dd2 6.31 µM | GB4 10.7 µM | HB3 8.91 µM | ICS 2.82 µM | N140 15.8 µM | P93_24 5.01 µM | P94_40 11.2 µM | PAD 7.08 µM | PC15 6.31 µM | PC26 8.49 µM

CCC1(CC)C(=O)NC(=O)N(C)C1=O
inactive: CP329 | CP335 | DFO2036 | DIV14 | DIV30 | Dd2 | ECU | FAB9 | GB4 | HB3 | ICS | JCK | N140 | P93_24 | P94_40 | PAD | PC15 | PC26 | PC49

CCC1(c2ccccc2)C(=O)NC(=O)N(C)C1=O (stereo not given)
inactive: CP329 | DFO2036 | DIV30 | Dd2 | FAB9 | JCK | P94_40 | PC49
active: HB3 11.2 µM | ICS 3.98 µM

C[C@H]1CCC[C@H](O)CCCCCc2cc(O)cc(O)c2C(=O)O1
inactive: CP329 | CP335 | DFO2036 | DIV30 | Dd2 | FAB9 | HB3 | JCK | P93_24 | PAD | PC15 | PC49

C[C@@H](Cc1ccccc1)NCCC(c1ccccc1)c1ccccc1
inactive: CP329 | DFO2036 | FAB9 | JCK | PC49
active: DIV14 3.22 µM | DIV17 2.56 µM | ECU 3.55 µM | ICS 3.16 µM

COc1ccc2c(c1OC)C(=O)OC2C1c2cc3c(cc2CCN1C)OCO3 (stereo not given)
inactive: DFO2036 | Dd2 | ECU | FAB9 | HB3 | ICS | JCK | N140 | P93_24 | P94_40 | PAD | PC15 | PC49

Oc1cccc[c]1[Hg][Cl]
active: CP329 9.53 µM | DFO2036 5.62 µM | DIV14 4.78 µM | DIV17 5.36 µM | DIV30 9.53 µM | Dd2 2.51 µM | ECU 3.55 µM | FAB9 10 µM | GB4 4.26 µM | HB3 10 µM | ICS 5.01 µM | JCK 12.6 µM | N140 5.01 µM | P93_24 6.31 µM | P94_40 5.01 µM | PAD 5.62 µM | PC15 10 µM | PC26 12 µM | PC49 14.1 µM

CN1CCCC(=C(c2cccs2)c2cccs2)C1
inactive: ECU | FAB9 | HB3 | JCK | PC15
active: DIV17 6.75 µM | Dd2 11.2 µM | GB4 8.49 µM

CC1CCC(C(C)C)C(OC(=O)c2ccccc2N)C1 (stereo not given)
inactive: CP329 | CP335 | DFO2036 | DIV17 | DIV30 | ECU | FAB9 | JCK | N140 | P93_24 | PAD | PC26 | PC49

O=C1CN=C(c2ccccc2)c2cc(Cl)ccc2N1CC1CC1
inactive: CP329 | DFO2036 | DIV14 | DIV30 | Dd2 | ECU | FAB9 | GB4 | HB3 | JCK | N140 | P93_24 | P94_40 | PAD | PC15 | PC26 | PC49

CCOc1ccc2c3c1O[C@H]1[C@@H](O)C=C[C@H]4[C@@H](C2)N(C)CC[C@@]341
active: DIV14 15.1 µM
inactive: CP329 | CP335 | DFO2036 | Dd2 | ECU | FAB9 | HB3 | ICS | JCK | N140 | P93_24 | P94_40 | PAD | PC15 | PC49
